Assay results reported in PubChem BioAssay (NCI).
The panel holds about 79,000 compounds, 15% with a hit somewhere; the sample as a whole holds those more often. A number with no mark means an inactive call. Activity calls are given as the source filed them. No stated cut-off is given here; in the data, active means growth inhibition above about 70%; inactive means the rest. Where a SMILES comes first, the peptide text is derived from it. The star is where a group is joined. Fmoc = O=C(OCC1c2ccccc2-c2ccccc21)*; OBn = c1ccc(CO*)cc1; tBu = CC(C)(C)*

Test: NCI Yeast Anticancer Drug Screen. Data for the bub3 strain (AID 167)
Details: S. cerevisiae bub3 mutant strain, at 50.0 µM, hits give high values
In short: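 Compounds were applied to a genetically altered yeast strain carrying a cell-cycle control defect. Growth inhibition was scored against vehicle-treated controls.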

Row | SMILES | growth inhibition
1 | Nc1nc(Cl)c2nc(Cl)n(C3OC(CO)C(O)C3O)c2n1 (stereo not given) | 4.5%
2 | COc1ccc2nc3cc(Cl)ccc3c(NCCCNCCCNc3c4ccc(Cl)cc4nc4ccc(OC)cc34)c2c1 | -6%
3 | CCCCCCCCCCCCCCCc1cc(=O)n(-c2ccc(NC(C)=O)cc2)n1C | -1%
4 | Cc1cccc([N+](=O)[O-])c1C | 10.8%
5 | CCOC(=O)c1c2ccc(/C=C/c3ccccc3)ccc-2c(C(=O)OCC)c1N | -32%
6 | CN1CCC(CC(O)(c2ccccc2)C2CCCCC2)C1 (stereo not given) | 4.2%
7 | Nc1ncnc2c1ncn2C1OC(C(=O)OCCO)C(O)C1O (stereo not given) | -11.2%
8 | O=C1CCC(c2n[nH]c(=S)o2)N1 (stereo not given) | 13.2%
9 | CN(C)c1nc(Cl)nc2nc(Cl)[nH]c12 | -3.2%
10 | OCCN(CCO)c1ccc(-n2cnc3c(=S)nc[nH]c32)cc1 | 8.35%
11 | Cc1cccc(C)c1NC(=O)C(=O)Cc1nc2ccccc2s1 | -30.5%
12 | CC(=O)c1ccc([C@H](O)[C@H](CO)NC(=O)C(Cl)Cl)cc1 | -21.6%
13 | CCOC(OCC)/C(C)=N/N(C)C | -6.1%
14 | CN(C)CCCCCCNCCC#N | -28.4%
15 | CCOC(=O)c1[nH]n(-c2ccccc2)c(=O)c1/C=N/C(=S)Nc1c(CC)cccc1CC | -8.25%
16 | COc1cc(C2c3cc4c(cc3OC(N3CCCCC3)C2C)OCO4)cc(OC)c1O (stereo not given) | -18.5%
17 | O=C(O)CNC(=O)NNc1ccccc1 | -10.3%
18 | CC(OC(C)(C)C)C(NC(=O)OCC1c2ccccc2-c2ccccc21)C(=O)NC(Cc1ccccc1)C(=O)OCc1ccccc1 (stereo not given) (Fmoc-Thr(tBu)-Phe-OBn; configuration not given here) | -18.6%
19 | CCCCC(=O)OC[n+]1ccc2c(C)c3[nH]c4ccc(OC)cc4c3c(C)c2c1 | 87.1% (active)
20 | C=CCc1cccc(C)c1O | -2.6%

Row | SMILES | growth inhibition
21 | CCOC(=O)CNC(=O)C(=[N+]=[N-])C(=O)COc1ccc(Cl)cc1Cl | 19.4%
22 | O=C(CNS(=O)(=O)c1ccccc1)c1ccc(Cl)cc1Cl | 54.5%
23 | COc1cc(-c2ccc(N=Nc3ccc(N)nc3N)c(OC)c2)ccc1N=Nc1ccc(N)nc1N | -1.45%
24 | OC1COc2c3ccccc3nn2C1 (stereo not given) | 7.8%
25 | Cc1cc(CC(N)C(=O)O)ccc1O (stereo not given) | 0.5%
26 | CC1=CC[C@H]2C(C)=CC[C@@H](C(C)C)[C@@H]2C1 | 13.1%
27 | CCCCCCCCCCCCCCCCCC[N+]1(C)CCOCC1 | 99.2% (active)
28 | NC1C(O)C(N)C(O)C(O)C1O (stereo not given) | -13.4%
29 | O=C1CC(c2ccccc2)Oc2ccccc21 (stereo not given) | -25.2%
30 | CC1CSC(C)(C)C(=O)N1 (stereo not given) | 13.8%
31 | Nc1cccc(S(N)(=O)=O)c1 | 12.2%
32 | Cc1nc2ccccc2c(=O)n1NC(=S)Nc1cccc(Cl)c1 | -8.2%
33 | CCOC(=O)c1ccc(NC=O)cc1 | 1.95%
34 | C/C(=N\O)c1sc(-n2nc(-c3ccccc3)cc2-c2ccccc2)nc1C | 30.6%
35 | O=C(O)CCN1C(=S)CSC1=S | -33.9%
36 | COc1cc(-c2[nH]ncc2CCCC(=O)Nc2ccccc2[N+](=O)[O-])ccc1O | -2.75%
37 | CN(C)CC1CCC/C(=C\c2ccc(N(C)C)cc2)C1=O (stereo not given) | 6.2%
38 | COc1ccc(C2NCCCC2c2ccccc2)cc1 (stereo not given) | -40.2%
39 | CCOc1c(Cl)c(Cl)c(Cl)c(Cl)c1Cl | -2.9%
40 | CCOC(=O)C(Cc1cc(C)c(O)c(I)c1)NC(C)=O (stereo not given) | 5.85%
